Measured values: PubChem BioAssay AID686979 (National Center for Advancing Translational Sciences (NCATS), 2013)
About 50,000 (12%) of roughly 420,000 compounds were called active. Not shown: some 26% with an inconclusive outcome. The call rests on the fitted dose curve; in most records, active means well fitted inhibition curve with a large enough effect; inconclusive means small, poorly fitted or top-dose-only effect; inactive means flat fitted curve, though single readings scatter. The list comes from a sample in which actives are over-represented; it also holds similar structures and randomly drawn compounds. Where a call stands in place of a potency, no number is given.

Test: qHTS for Inhibitors of human tyrosyl-DNA phosphodiesterase 1 (TDP1): qHTS in cells in presence of CPT; further: nearly all actives have a fitted effect of over 55% in size
Conditions: chicken DT40 Tdp1-/-;hTDP1 cells + 20 nM CPT, ATP luminescence, 48 h; series mostly up to 46.2 µM
Outline: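 Cell growth measured by CellTiter-Glo luminescence after a minimum 48 h, 37 C compound exposure with 20 nM CPT in Tdp1-knockout DT40 cells stably expressing hTDP1, seeded 400/well; qHTS titration format.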
Potency means the concentration at half of the fitted maximal effect.

Row | Structure (SMILES) | Potency
1 | CCn1c(NC(=O)c2ccccc2)c(-c2cccs2)c(=O)c2ccccc21 | 20.6 µM (active)
2 | CCOC1=C2[C@H]([C@H]3C(=O)N(c4ccccc4)C(=O)[C@H]3C1)[C@@H](c1ccccc1)N(S(=O)(=O)c1ccc(C)cc1)[C@H]2c1ccccc1 | inactive
3 | COc1ccc(N2c3ccccc3CN(Cc3ccccc3)[C@@H](C)[C@H]2Cc2ccc(-c3ccccc3)cc2)cc1 | 23.1 µM (active)
4 | O=C(N1CCCC1)C12CC3CC(C1)CC(C(=O)N1CCCC1)(C3)C2 | inactive
5 | Cc1ccccc1/C=C\c1nc(O)c([N+](=O)[O-])c(=O)[nH]1 | inactive
6 | Cc1ccc(/C=C/C(=O)Nc2ccc([N+](=O)[O-])c(NC(=O)/C=C/c3ccc(C)o3)c2)o1 | 11.6 µM (active)
7 | C(#CCN1CCOCC1)CCCN1CCOCC1 | inactive
8 | O=C(NCc1ccccc1Cl)C1CCCN1S(=O)(=O)c1ccc(F)cc1 (stereo unspecified) | inactive
9 | COCCCn1c(SCC(=O)Nc2oc(C)c3c(C)n[nH]c(=O)c23)nc2sc3c(c2c1=O)CCC3 | inactive
10 | CCCCCC(=O)N1C[C@H](O)[C@@H](n2cc(COC(=O)c3ccccc3)nn2)C[C@@H]1c1ccc(C)cc1 | 0.82 µM (active)
11 | CC[C@]12c3[nH]c4cc(CCC(=O)N(C)C)ccc4c3CCN1C(=O)[C@@H](CC(=O)NCCCN(C)C)C[C@@H]2C(=O)N1CCN(C(=O)c2ccco2)CC1 | inactive
12 | Cc1ccc(NC(=O)Cc2nc(COC(=O)C(C)NS(=O)(=O)c3ccc(C)cc3)cs2)cc1 (stereo unspecified) | inactive
13 | COc1ccc2oc(=O)c(C(=O)NCc3ccccn3)cc2c1 | inactive
14 | Cc1ccccc1OCC(=O)N(Cc1cccc(F)c1)C1CCS(=O)(=O)C1 (stereo unspecified) | inactive
15 | CCCc1[nH]nc2c1C(c1ccc(OC(=O)c3ccco3)cc1)C(C#N)=C(N)O2 (stereo unspecified) | inactive
16 | CN1C(=O)CC(c2ccccc2)C1=O (stereo unspecified) | inactive
17 | O=C(O)CCc1cccnc1 | inactive
18 | Cc1cccc(S(=O)(=O)N(C)C[C@H]2OCc3cnnn3CCCC(=O)N([C@@H](C)CO)C[C@H]2C)c1 | inactive
19 | CC(=O)NC12CC3CC(C1)CC(C(=O)N1CCN(S(=O)(=O)c4cccs4)CC1)(C3)C2 | inactive
20 | CCC(C)[C@H]1COCCS(=O)(=O)N1Cc1ccc(C)cc1 (stereo partly specified) | inactive
21 | CC(CO)N1CCS(=O)(=O)CC1 (stereo unspecified) | inactive
22 | CC(C)(C)OC(=O)N1CCC(C(=O)NNC(=O)c2ccc(Cl)cc2Cl)CC1 | inactive
23 | Cc1cccc(C(=O)Nc2ccc3c(c2)C(=O)N(CC(C)C)C3=O)c1 | inactive
24 | Cc1ccc(Sc2ccncc2S(N)(=O)=O)cc1 | inactive

Row | Structure (SMILES) | Potency
25 | Cc1nc2c(c(C)nn2-c2ccccc2)c(C)c1C | inactive
26 | O=C(NCCc1c[nH]c2ccc(Cl)cc12)c1ccc([N+](=O)[O-])cc1 | inactive
27 | CCN(C(=O)Nc1cccc2ccccc12)c1ccccc1 | 23.1 µM (active)
28 | CSc1sc(C)cc1C1C(C#N)=C(N)N(c2cccnc2)C2=C1C(=O)CCC2 (stereo unspecified) | 11.6 µM (active)
29 | CC1=C(C(=O)OCc2ccc(C)cc2)C(c2ccccc2Cl)CC(=O)N1 (stereo unspecified) | 13 µM (active)
30 | COc1cc2ccccc2cc1C(=O)Nc1ccccc1C | inactive
31 | CC(=O)c1cccc(-c2cnc3c(NC=O)cc(-c4ccccc4Oc4ccccc4)cn23)c1 | 14.6 µM (active)
32 | CC(C)[C@@H]1NC(=O)c2cc([N+](=O)[O-])cc(I)c2NCCC[C@@H](C(=O)NC(CC(=O)O)C(N)=O)NC(=O)[C@H](CO)NC1=O (stereo partly specified) | inactive
33 | Cc1[nH]nc(SCC(=O)NCC(C)C)c1[N+](=O)[O-] | inactive
34 | CC1CN(C(=O)CCC(=O)NCCCN2CCC(Cc3ccccc3)CC2)c2cc(Cl)ccc2O1 (stereo unspecified) | 20.6 µM (active)
35 | CSCCC(NC(=O)c1ccccc1)C(=O)N1CCCCCCC1 (stereo unspecified) | inactive
36 | O=[N+]([O-])c1ccc(CN2CC(N3CCC(c4ccccc4)CC3)CS2(=O)=O)cc1 (stereo unspecified) | 18.4 µM (active)
37 | COc1cccc(CNS(=O)(=O)c2cc3c(cc2C)n(C)c(=O)c(=O)n3C)c1 | inactive
38 | CCOC(=O)N1CCN(C(=O)C(=O)Nc2sc3c(c2C#N)CC(C)(C)OC3)CC1 | inactive
39 | Cc1ccc(C(=O)Nc2ncccc2C)cc1S(=O)(=O)N1CCOCC1 | inactive
40 | Cn1c(=NC(=O)c2ccc3c(c2)OCCO3)sc2cc(S(C)(=O)=O)ccc21 | inactive
41 | COc1ccc(NC(C)=O)cc1NC(=O)CN1CCN(C2c3ccccc3-c3ccccc32)CC1 | inactive
42 | Cc1ccc(CSCCNC(=O)CN(c2ccc(F)cc2)S(C)(=O)=O)cc1 | inactive
43 | Nc1c(N(CCCO)C(=O)C2CCCC2)c(=O)[nH]c(=O)n1Cc1ccccc1 | inactive
44 | CCc1nc2c(cnn2-c2ccc(C)cc2)c(=O)n1-c1ccc(C)cc1 | inactive
45 | CCC(=O)Nc1ccc(Nc2nc(Cl)nc(Nc3ccc(NC(=O)CC)cc3)n2)cc1 | inactive
46 | COc1ccc(Cn2ccnc2SCC(=O)NCc2ccco2)cc1 | inactive
47 | CCOc1ccc(OCc2cccc(C(=O)N(CC)CC)c2)cc1 | 20.6 µM (active)
48 | COc1cccc(-c2noc(C3CCCN(C(=O)c4ccc(F)cc4)C3)n2)c1 (stereo unspecified) | inactive

Row | Structure (SMILES) | Potency
49 | Cc1nc2c(c(C)nn2-c2ccccc2)c(C)c1CCC(=O)NCCc1ccc(Cl)cc1 | inactive
50 | C=C(C)CNC(=O)c1ccc(OC2CCN(C(=O)COC)CC2)cc1 | inactive
51 | CCOc1ccc(NC(=O)CCNC(=O)c2ccc(Br)cc2)cc1 | inactive
52 | CCOC(=O)c1c(C)[nH]c(C2=NNC(=NC(C)COC)SC2)c1C (stereo unspecified) | 20.6 µM (active)
53 | CO[C@@H]1CN(C)C(=O)c2cc(NC(=O)C3CC3)ccc2OC[C@H](C)N(C(=O)CN2CCOCC2)C[C@@H]1C | inactive
54 | Clc1ccc(N/N=C/c2cccs2)nn1 | inactive
55 | CCOC(=O)c1c(NC(=O)C2(C)Cc3ccccc3C(=O)O2)sc2c1CCCC2 (stereo unspecified) | 18.4 µM (active)
56 | Cc1ccc(C2(C(F)(F)F)N=C3Sc4cc(C)cc(C)c4N3C(=O)N2)cc1 (stereo unspecified) | inactive
57 | C=CCOc1cccc(C2NC(=O)c3ccccc3O2)c1 (stereo unspecified) | inactive
58 | COc1cc2nc(SCC(=O)Nc3ccccc3F)n3nc(-c4ccccc4)nc3c2cc1OC | inactive
59 | C=CCc1cc(S(=O)(=O)c2ccc(O)c(CC=C)c2)ccc1O | inactive
60 | Cc1ccc(C)c(NC(=S)NNC(=S)Nc2ccc(C(C)C)cc2)c1 | inactive
61 | Cc1ccc(C)c2sc(NC(=O)c3ccc(S(=O)(=O)N4CCCC4)cc3)nc12 | 29.1 µM (active)
62 | Cc1cc(C)cc(NS(=O)(=O)c2ccc3[nH]cc(C(=O)N4CCCCC4)c(=O)c3c2)c1 | inactive
63 | O=C(OCc1nnc(-c2ccccc2)o1)c1ccc2c(c1)C(=O)N(CCc1ccccc1)C2=O | inactive
64 | CC1CCCC(NC(=O)COC(=O)[C@@H]2CC(O)CN2S(=O)(=O)c2ccc3c(c2)OCCO3)C1C (stereo partly specified) | inactive
65 | COc1cc2c(cc1OC)[C@@H](Cc1cc(OC)c(OC)c(OC)c1)[N+](C)(CCCOC(=O)CC/C=C/CCC(=O)OCCC[N+]1(C)CCc3cc(OC)c(OC)cc3[C@H]1Cc1cc(OC)c(OC)c(OC)c1)CC2 (stereo partly specified) | inactive
66 | COc1ccccc1CN1CCC(CNC(=O)c2cnn(-c3ccccc3Cl)c2C2CCN(C(=O)OC(C)(C)C)CC2)CC1 | 8.2 µM (active)
67 | CCC(C(=O)OC)n1cnc2c(oc3ccccc32)c1=O (stereo unspecified) | inactive
68 | COc1cc(/C=N/NC(=O)Cc2ccccc2)cc(OC)c1OC | inactive
69 | CCOC(=O)c1c(C)n(C)c2ccc(OC)c(NC(=O)CN3CCC4(CC3)OCCO4)c12 | inactive
70 | CSc1ccccc1NC(=O)C(C)N1C(=O)c2ccccc2S1(=O)=O (stereo unspecified) | inactive
71 | Cc1cc(C(=O)O)ccc1[N+](=O)[O-] | inactive
